Laboratory results taken from PubChem BioAssay (NCATS).
Results filed as inconclusive are left out. Calls of active or inactive are those of the source. Calls come from the whole dose curve; as a rule, active = well fitted curve in the direction sought with a large enough effect; inconclusive = small, poorly fitted or top-dose-only effect, or another doubt; inactive = no such curve, though single readings can be large; an effect the other way counts as inactive or inconclusive.

What was measured:
[1] = molecular target: Arylsulfatase A (Homo sapiens) (UniProt P15289); experiment: qHTS screen for enhancers of Arylsulfatase A (ASA1): LOPAC Validation Assay (AID 720538); note: potency is the fitted concentration of half-maximal effect
How it was run: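 MLD patient fibroblasts (SV40, ASA-I179S), 1536-well; adhere 6 hrs; cpd 48h, 37 degree C, 5% CO2; pNCS 0.5mM final in lysis buffer, 14h RT; stop 1N NaOH final; fluor. Ex525/Em598.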

[2] = qHTS for compounds that reverse cellular toxicity of Amyloid beta (A-beta) peptide in yeast: LOPAC Validation Assay (AID 720559)
How it was run: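 Medium dispensed, compounds pinned, A-beta yeast suspension added; plates held at 30 C for 48 hr; absorbance measured at 600 nm to gauge growth; values scaled between DMSO and FeCl3/clioquinol (equimolar) controls.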

[3] = qHTS for Activators of Parkin Expression: LOPAC Validation Assay (NLuc Reporter) (AID 720572; note: potency is the fitted concentration of half-maximal effect)
How it was run: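 NLuc signal, read 10 min after reagent and following a prior FLuc read, is normalized to DMSO (0) and positive controls (100%). Cells: neuronal Parkin-promoter coincidence reporter line; compounds tested 7-point, 24 h, 37 C, 5% CO2.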

[4] = qHTS for Activators of Parkin Expression: LOPAC Validation Assay (FLuc Reporter) (AID 720573; note: potency is the fitted concentration of half-maximal effect)
How it was run: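 Cells seeded, 24 h; compounds pinned, 7-pt dose response; 24 h at 37 C/5% CO2; volume reduced; FLuc reagent 10 min RT; luminescence read. Normalization: DMSO = 0, positive control = 100%.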

Measured: Potency

Chain of Arylsulfatase A (Homo sapiens) (P15289 whole entry, looked up): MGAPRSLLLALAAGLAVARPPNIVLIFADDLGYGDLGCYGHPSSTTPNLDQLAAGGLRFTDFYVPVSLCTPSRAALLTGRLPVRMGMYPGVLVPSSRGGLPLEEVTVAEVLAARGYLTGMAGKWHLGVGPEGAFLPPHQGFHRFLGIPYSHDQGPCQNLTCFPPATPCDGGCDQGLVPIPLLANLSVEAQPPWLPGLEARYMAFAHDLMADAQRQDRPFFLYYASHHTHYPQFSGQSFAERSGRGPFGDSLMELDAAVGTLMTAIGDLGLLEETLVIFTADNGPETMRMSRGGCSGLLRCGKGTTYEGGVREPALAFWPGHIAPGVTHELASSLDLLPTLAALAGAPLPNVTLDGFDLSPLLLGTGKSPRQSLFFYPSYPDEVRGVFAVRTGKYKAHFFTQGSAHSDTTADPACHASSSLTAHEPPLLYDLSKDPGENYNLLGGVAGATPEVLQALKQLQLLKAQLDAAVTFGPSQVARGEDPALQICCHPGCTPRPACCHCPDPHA

c1ccc(C2CN3CCSC3=N2)cc1 (configuration not stated)
inactive: [1] | [2] | [3] | [4]

NCCCCN
inactive: [1] | [2] | [3] | [4]

O[Si](CCCN1CCCCC1)(c1ccc(F)cc1)C1CCCCC1 (configuration not stated)
inactive: [1] | [2] | [3] | [4]

Nc1ncnc2c1nc(Br)n2C1OC2COP(=O)(O)O[C@@H]2C1O (some centres not stated)
inactive: [1] | [2] | [3] | [4]

CCCC(=O)NCCc1c2n(c3ccc(OC)cc13)CCCc1ccccc1-2
inactive: [1] | [2] | [3] | [4]

COC1(C2=NCCN2)COc2ccccc2O1 (configuration not stated)
inactive: [1] | [2] | [3] | [4]

N#C/C(=C\c1ccc(O)c(O)c1)C(=O)NCCCNC(=O)/C(C#N)=C/c1ccc(O)c(O)c1
inactive: [1] | [2] | [3] | [4]

N=C(N)SCCN
inactive: [1] | [2] | [3] | [4]

N[C@@H](CCC(=O)N[C@H](CSN=O)C(=O)NCC(=O)O)C(=O)O
inactive: [1] | [2] | [3] | [4]

OC[C@H]1O[C@@H](n2cnc3cncnc32)[C@H](O)[C@@H]1O
inactive: [1] | [2] | [3] | [4]

COc1ccc2c(c1)CCC1C2CC[C@@]2(C)C1CC[C@@H]2NCCCCCCN1C(=O)C=CC1=O (some centres not stated)
inactive: [1] | [2] | [3]

CC(=O)O[C@H]1Cc2ccccc2N(C(N)=O)c2ccccc21
inactive: [1] | [2] | [3] | [4]

COc1ccccc1N1CCN(CCN(C(=O)c2ccc(F)cc2)c2ccccn2)CC1
inactive: [1] | [2] | [3] | [4]

Cc1cccc(C(=O)NCN2CCN(c3ccccc3C#N)CC2)c1
inactive: [1] | [2] | [3] | [4]

COC(=O)C(N)Cc1ccc(Cl)cc1 (configuration not stated)
inactive: [1] | [2] | [3] | [4]

CN1CC(O)C(O)C(O)C1CO (configuration not stated)
inactive: [1] | [2] | [3] | [4]

O=c1ccc2c(OCCCCc3ccccc3)c3ccoc3cc2o1
inactive: [1] | [2] | [3] | [4]

CN[C@H](CC(=O)O)C(=O)O
inactive: [1] | [2] | [3] | [4]

c1ccc(CN2CCC3(CCCc4ccccc43)CC2)cc1
inactive: [1] | [2] | [3] | [4]

N[C@H](C(=O)O)c1cc(O)cc(O)c1
inactive: [1] | [2] | [3] | [4]

Cc1cc2c(cc1Cl)N(C(=O)Nc1ccnc3ccccc13)CC2
inactive: [1] | [2] | [3] | [4]

O=C1Cc2c([nH]c3ccc(Br)cc23)-c2ccccc2N1
inactive: [1] | [2]
active: [3] 5.8 µM | [4] 2.59 µM

NCCC1CCCC(CCN)N1 (configuration not stated)
inactive: [1] | [2] | [3]

O=C(O)/C(=C/c1c(C(=O)O)[nH]c2cc(Cl)cc(Cl)c12)c1ccccc1
inactive: [1] | [2] | [3] | [4]

CCCCCCN(CCCCCC)C(=O)Cc1c(-c2ccc(F)cc2)[nH]c2ccccc12
inactive: [1] | [2] | [3] | [4]

Nc1ccc(-c2ccc3ccccc3n2)cc1
inactive: [1] | [2] | [3]

NCCCCN=C(N)N
inactive: [1] | [2] | [3] | [4]

CCCCCCCCCC(=O)NC(CN1CCOCC1)[C@H](O)c1ccccc1 (some centres not stated)
inactive: [1] | [2] | [3]

OC[C@H]1NC[C@@H](O)[C@@H]1O
inactive: [1] | [2] | [3] | [4]

CNC(=O)c1cc2c(cn1)[nH]c1ccccc12
inactive: [1] | [2] | [3]

Nc1ccc(N2C(=O)c3ccccc3C2=O)c(Cl)c1
inactive: [1] | [2] | [3] | [4]

COc1cccc(OC)c1OCCNCC1CSc2ccccc2O1 (configuration not stated)
active: [1] 1.07 µM
inactive: [2] | [3] | [4]

C=C1C[C@@]23CC[C@H]4[C@@](C)(CCC[C@@]4(C)C(=O)O)[C@@H]2CC[C@]1(O)C3
inactive: [1] | [2] | [3] | [4]

CSC(N)=NCCC[C@H](N)C(=O)O
inactive: [1] | [2] | [3] | [4]

N[C@H](C(=O)O)[C@H](Cc1ccccc1)C(=O)O
inactive: [1] | [2] | [3] | [4]

NCCS(=O)O
inactive: [1] | [2] | [3] | [4]

O=c1ccn([C@@H]2O[C@H](COP(=O)(O)OP(=O)(O)O)[C@@H](O)[C@H]2O)c(=O)[nH]1
inactive: [1] | [2] | [3] | [4]

COc1cc(C(O)C(=O)O)ccc1O (configuration not stated)
inactive: [1] | [2] | [3] | [4]
